From PubChem BioAssay (NCI)
This is part of a sample that, as a whole, favours compounds with a hit. Of some 83,000 tested, about 20% had one in any assay.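 For each line, cells grew in 96-well plates with the test compound present at a single concentration for 48 hours.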 Unmarked numbers belong to inactive results. The source made the active and inactive calls. How the source made its calls: active means growth percent below 10; inactive means the rest.

How the values were obtained:
Assay in all cases: NCI-60 one-dose screen, 48 h (100 = growth as untreated, 0 = no growth, -100 = all killed)
Conditions in all cases: 10 µM unless noted
NCI-H23 lung = tested on: NCI-H23 lung
NCI-H226 lung = tested on: NCI-H226 lung
NCI-H322M lung = tested on: NCI-H322M lung
HOP-62 NSCLC = tested on: HOP-62 NSCLC
HOP-92 NSCLC = tested on: HOP-92 NSCLC
NCI-H522 lung = tested on: NCI-H522 lung
A549/ATCC NSCLC = tested on: A549/ATCC NSCLC
786-0 renal = tested on: 786-0 renal
COLO 205 colon = tested on: COLO 205 colon
DU-145 prostate = tested on: DU-145 prostate
K-562 leukemia = tested on: K-562 leukemia
MALME-3M melanoma = tested on: MALME-3M melanoma
MDA-MB-231 breast = tested on: MDA-MB-231 breast
RXF 393 renal = tested on: RXF 393 renal
SF-268 CNS = tested on: SF-268 CNS
SF-295 CNS = tested on: SF-295 CNS
SF-539 CNS = tested on: SF-539 CNS
UACC-257 melanoma = tested on: UACC-257 melanoma
M14 melanoma = tested on: M14 melanoma

**Q.** Which growth (NCI-H23 lung) does the source give for `COc1ccc(S(=O)(=O)Nc2ccc(-c3ccc4c(c3)NC(=O)/C4=C\c3ccc[nH]3)cc2)cc1OC` here?
**A.** -25.1% (active)

**Q.** And the growth (NCI-H226 lung)?
**A.** -37.8% (active)

**Q.** And the growth (NCI-H322M lung)?
**A.** 31.6%

**Q.** What about the growth (HOP-62 NSCLC) of the same compound?
**A.** 0.497% (active)

**Q.** What about the growth (HOP-92 NSCLC) of the same compound?
**A.** 5.85% (active)

**Q.** And the growth (NCI-H522 lung)?
**A.** 2.96% (active)

**Q.** What about the growth (A549/ATCC NSCLC) of the same compound?
**A.** -25.8% (active)

**Q.** What about the growth (786-0 renal) of the same compound?
**A.** -9.09% (active)

**Q.** What about the growth (COLO 205 colon) of the same compound?
**A.** 39.8%

**Q.** What about the growth (DU-145 prostate) of the same compound?
**A.** 10.4%

**Q.** And the growth (K-562 leukemia)?
**A.** 28.7%

**Q.** What about the growth (MALME-3M melanoma) of the same compound?
**A.** -16.2% (active)

**Q.** What about the growth (MDA-MB-231 breast) of the same compound?
**A.** -46.1% (active)

**Q.** What about the growth (RXF 393 renal) of the same compound?
**A.** -23% (active)

**Q.** And the growth (SF-268 CNS)?
**A.** 65%

**Q.** And the growth (SF-295 CNS)?
**A.** 56.1%

**Q.** And the growth (SF-539 CNS)?
**A.** -46.5% (active)

**Q.** And the growth (UACC-257 melanoma)?
**A.** -10.7% (active)

**Q.** What about the growth (M14 melanoma) of the same compound?
**A.** 0.851% (active)

**Q.** What does the source list for `COc1cccc(C(N)=Nc2ccc(OCCCCCCCCn3cncn3)cc2)c1`?
**A.** growth (NCI-H23 lung): 9.5% (active); growth (NCI-H322M lung): 58.1%; growth (HOP-62 NSCLC): 16.2%; growth (HOP-92 NSCLC): 73.7%; growth (A549/ATCC NSCLC): 24.6%; growth (786-0 renal): 28.4%; growth (K-562 leukemia): 15.8%; growth (MALME-3M melanoma): 37.4%; growth (SF-268 CNS): 27%; growth (UACC-257 melanoma): 39.1%; growth (M14 melanoma): 22.6%

**Q.** Which results are given for `COc1ccc2c(c1)C(=O)N(C)C2C1c2c(cc3c(c2OC)OCO3)CCN1C` (centres undefined)?
**A.** growth (NCI-H23 lung): 64.9%; growth (NCI-H226 lung): 65.1%; growth (NCI-H322M lung): 75.9%; growth (HOP-62 NSCLC): 54.5%; growth (HOP-92 NSCLC): 78.7%; growth (NCI-H522 lung): 36%; growth (A549/ATCC NSCLC): 57.9%; growth (786-0 renal): 65.9%; growth (COLO 205 colon): 33.1%; growth (DU-145 prostate): 73.2%; growth (K-562 leukemia): 16.6%; growth (MALME-3M melanoma): 33.8%; growth (MDA-MB-231 breast): 66.7%; growth (RXF 393 renal): 19.8%; growth (SF-268 CNS): 66%; growth (SF-295 CNS): 26.7%; growth (SF-539 CNS): 45.5%; growth (UACC-257 melanoma): 71%; growth (M14 melanoma): 36.6%
